Laboratory results from PubChem BioAssay AID1626 (SRMLSC, 2009).
About 2,000 (0.91%) of roughly 220,000 compounds were called active. About 2% were inconclusive and are not listed. Cut-off read from the data, not from the text of the source: inconclusive = inhibition above about 80% without an active follow-up result; inactive = below that; test concentration not stated here. These entries were drawn from the full list. Potency and affinity values are given separately.

Assay: M. tuberculosis H37Rv growth inhibitors, H37Rv strain (AID 1626);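 note: bacteria incubated seven days before Alamar blue readout; 0% = bacteria only wells and 100% = bacteria with antibiotic wells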
Settings: hits give high values, concentration not given here

SMILES | inhibition
C=CCn1c(=O)c2ccccc2n2c(SCC(=O)c3ccccc3)nnc12 | 6.67% (inactive)
CCN(CC)CCOc1ccc(/C(=C(/Cl)c2ccccc2)c2ccccc2)cc1 | 41% (inactive)
CN(C)CCOc1ccc(/C(=C(/CCCl)c2ccccc2)c2ccccc2)cc1 | 59.6% (inactive)
CCCC(=O)Nc1ccc(C(=O)n2nnc3ccccc32)cc1 | -6.7% (inactive)
COc1ccccc1N1CCN(c2cc(=O)n(Cc3ccc(F)cc3)c(=O)[nH]2)CC1 | 12.4% (inactive)
O=S(=O)(c1cccs1)N1CCN(c2ccc(O)cc2)CC1 | -12.2% (inactive)
Cc1ccc(CN(Cc2ccco2)C(=S)NCC(=O)NC2CC2)cc1 | 5.98% (inactive)
CCc1nnc(NC(=O)c2ccc(OC)cc2)s1 | 2.91% (inactive)
CCc1nnc(NC(=O)c2cc(C)nc3ccccc23)s1 | -1.08% (inactive)
CCc1nnc(NS(=O)(=O)c2ccc(NC(=O)c3cc4ccccc4oc3=O)cc2)s1 | 61.4% (inactive)
Cc1nc2ccc(NC(=O)c3ccc4ccccc4n3)cc2s1 | -4.06% (inactive)
Cc1sc(NC(=O)c2cc3ccccc3oc2=O)c(C(=O)OC(C)C)c1-c1ccccc1 | -5.1% (inactive)
CCOC(=O)c1c(-c2ccccc2)csc1NC(=S)NC | 18.6% (inactive)
O=C(Nc1ccccc1)c1ccc2ccccc2n1 | 8.34% (inactive)
CCOc1ccccc1C(=O)Nc1nnc(CC)s1 | -4.9% (inactive)
CN(C)CCCN(Cc1ccccc1)C(=S)Nc1ccc(OC(F)F)cc1 | 4.19% (inactive)
Cc1cc(C)n(-c2nc3ccccc3nc2Nc2ccc3c(c2)OCO3)n1 | 13.5% (inactive)
Cc1cccc(NC(=S)NCc2cccs2)c1C | 9.19% (inactive)
Cc1ccnc(NS(=O)(=O)c2ccc(Cl)nc2)c1 | -4.15% (inactive)
CCNC(=S)/N=C(/Nc1ccc(OC)cc1)Nc1nc(C)cc(C)n1 | -8.72% (inactive)
CCc1nnc(NC(=O)c2ccncc2)s1 | -7.55% (inactive)
CCC(CC)c1nnc(NC(=O)c2cc(-c3ccccc3)nc3ccccc23)s1 | 65.7% (inactive)
CCC(CC)c1nnc(NC(=O)c2ccco2)s1 | -8.07% (inactive)
CCSc1nnc(NC(=O)c2ccccc2)s1 | 0.13% (inactive)
CCc1nnc(NC(=O)c2c(OC)cccc2OC)s1 | -2.43% (inactive)

SMILES | inhibition
CCSc1nnc(NC(=O)c2cccc3ccccc23)s1 | 3.82% (inactive)
O=C(CSC1=NCCN1)NC12CC3CC(CC(C3)C1)C2 | -6.99% (inactive)
CCN(CC)S(=O)(=O)c1cc([N+](=O)[O-])ccc1N=Nc1c(O)[nH]c2ccccc12 | 0.25% (inactive)
COc1cccc(/C=N/NC(=S)Nc2cccnc2)c1 | 3.92% (inactive)
Cc1nnc(SCC(=O)N2CCC(Cc3ccccc3)CC2)n(N)c1=O | 7% (inactive)
COc1ccc(C2Nc3ccccc3C(=O)N2NC(=O)c2ccccc2)cc1OC (centres undefined) | 2.58% (inactive)
COc1cccc(NC(=O)CN(C)CC(=O)Nc2ccc(Cl)cc2[N+](=O)[O-])c1 | 7.39% (inactive)
Cc1cccc(-c2cc3nc(C)cc(NCCCn4ccnc4)n3n2)c1 | 5.02% (inactive)
Cc1cccc(-c2cc3nc(C)cc(NCCCN(C)C)n3n2)c1 | -0.01% (inactive)
Cc1cc(NCCN2CCOCC2)n2nc(C)c(-c3ccc(Cl)cc3)c2n1 | 17.9% (inactive)
Cc1cc(NCCCn2ccnc2)n2nc(C)c(-c3ccccc3)c2n1 | -2.71% (inactive)
COCCNc1cc(C)nc2cc(-c3ccc(C)cc3)nn12 | -4.32% (inactive)
Cc1cc(NCCCn2ccnc2)n2nc(-c3ccc(F)cc3)cc2n1 | -4.87% (inactive)
CCC(=O)Nc1ccccc1C(=O)OCc1ccc(C(=O)c2ccccc2)cc1 | 27.4% (inactive)
Nn1c(SCC(=O)N2CCOCC2)nnc1C1CC1 | -3.01% (inactive)
CCOC(=O)c1cc(N)cc([N+](=O)[O-])c1 | 5.48% (inactive)
Cc1cccc(C)c1NC(=S)N1CCCN(C)CC1 | -1.16% (inactive)
CCC(CC)C(=O)N1CCCC(c2nc(-c3cccs3)no2)C1 (centres undefined) | 10% (inactive)
CC1(OC(=O)CCc2ccccc2)C(=O)C=C2C=C3CCCN3C=C2C1=O (centres undefined) | 6.27% (inactive)
C/C(Cl)=C/Cn1c(SCC(C)C)nc2c1c(=O)[nH]c(=O)n2C | 3.03% (inactive)
COc1cccc(NC(=O)N2CCOCC2)c1 | -7.85% (inactive)
O=C(Nc1cccc(-c2cnc3ccccc3n2)c1)c1ccco1 | -2.67% (inactive)
O=C(Oc1ccc(-c2cnc3ccccc3n2)cc1)c1ccco1 | 7.39% (inactive)
O=C(Oc1ccc(-c2cnc3ccccc3n2)cc1)c1cccc([N+](=O)[O-])c1 | 24% (inactive)
O=C(Oc1ccc(-c2cnc3ccccc3n2)cc1)c1cc([N+](=O)[O-])ccc1Cl | 71.7% (inactive)

SMILES | inhibition
COc1ccc(OC)c(-c2cc(C(=O)Nc3c(C)nn(Cc4ccccc4C)c3C)no2)c1 | 72.8% (inactive)
Cc1ccccc1NC(=O)CN1C(=S)NC(C)(C)CC1C (centres undefined) | 2.34% (inactive)
CSc1nnnn1-c1ccc(Cl)cc1 | -2.8% (inactive)
Cc1sc2ncnc(Sc3nnnn3-c3ccc(Cl)cc3)c2c1C | -0.98% (inactive)
Cc1ccc(-n2cccc2C(=O)NS(=O)(=O)c2ccc(C)cc2)cc1 | -6.02% (inactive)
CCc1ccc(OCC(=O)O/N=C(\N)c2ccccn2)cc1 | 8.77% (inactive)
O=C(CSc1nc(-c2ccccc2)c(-c2ccccc2)[nH]1)NCC1CCCO1 (centres undefined) | -3.58% (inactive)
N#CC1=C(S)N(c2ccccc2)C(c2ccc(-c3cc(Cl)ccc3Cl)o2)NC1=O (centres undefined) | 9.36% (inactive)
N#CC1=C(S)N(c2ccccc2)C(c2ccc(-c3cccc(Cl)c3)o2)NC1=O (centres undefined) | 4.44% (inactive)
C/C=C/c1ccc(OCCCCNCc2ccco2)c(OC)c1 | -4.41% (inactive)
CCCN(CCC)C(=O)CC(c1ccccc1)c1ccc(C)cc1O (centres undefined) | 2.31% (inactive)
CCN(CC(=O)NCCC1=CCCCC1)S(=O)(=O)c1ccccc1 | -1.16% (inactive)
COc1cccc(N2CCN(C(=O)c3ccc4nc(N5CCCCC5)sc4c3)CC2)c1 | 5.19% (inactive)
CCOC(=O)N1CCN(C(=O)c2ccc3nc(N4CCCCC4)sc3c2)CC1 | -6.19% (inactive)
CSCCNC(=O)c1cccc(Cl)c1 | 3.62% (inactive)
Cn1c(=O)c2c(nc(CN3CCOCC3)n2CC(=O)c2ccccc2)n(C)c1=O | -10.9% (inactive)
CN1CCN(c2ncnc3c2c(-c2ccccc2)cn3-c2ccc(F)cc2)CC1 | 5.53% (inactive)
Cc1scc(C(=O)N/N=C/c2ccc(OCC(C)C)cc2)c1C | 6.9% (inactive)
Cc1ccc(-c2cc(-c3ccc(C)cc3)[n+](C)o2)cc1 | -0.95% (inactive)
COc1ccc(/C=C/c2ccncc2)cc1 | -1.37% (inactive)
COc1cccc(NC(=O)Cn2c(CCC(=O)O)ccc2-c2cccs2)c1 | -0.82% (inactive)
Cc1ccccc1NC(=O)c1ccc(CSc2ncccn2)cc1 | 5.28% (inactive)
CCn1cc(CNC(=O)c2cccc([N+](=O)[O-])c2)cn1 | -9.32% (inactive)
CCn1cc(CNC(=O)c2ccc(C)s2)cn1 | -1.4% (inactive)
O=C(NCc1ccc(F)cc1)c1ccc(N2CCc3ccccc32)c([N+](=O)[O-])c1 | 13.9% (inactive)

SMILES | inhibition
CS(=O)(=O)c1ccc(C(=O)NCc2ccc(F)cc2)cc1 | -6.92% (inactive)
CCOc1ccc(NC(=O)N2CCN(S(C)(=O)=O)CC2)cc1 | -3.68% (inactive)
COc1ccc(-n2cnc3c(sc4nccc(N(C)C)c43)c2=O)cc1 | 10.5% (inactive)
COc1ccc(C=C2C(=O)OC(C)(C)OC2=O)cc1OC | -16.1% (inactive)
CN(C)c1ccc(C=C2C(=O)OC(C)(C)OC2=O)cc1 | -0.63% (inactive)
COC(=O)CN(c1ccccc1)S(=O)(=O)c1cc(Br)ccc1OC | 5.26% (inactive)
CCOC(=O)Cc1csc(NC(=O)c2ccc(C)cc2)n1 | -1.68% (inactive)
CCOC(=O)Cc1csc(NC(=O)c2cc3c(s2)CCCC3)n1 | 6.6% (inactive)
CCOC(=O)Nc1ccc(C(=O)/C=C/c2ccccc2)cc1 | 10.2% (inactive)
CCOc1ccc(C(=O)/C=C/c2ccc(SC)cc2)cc1 | -1.12% (inactive)
COc1ccccc1/C=C/C(=O)c1ccc(NC(C)=O)cc1 | 94.1% (inactive)
Cc1ccc(/C=C/C(=O)c2ccc(O)cc2)cc1 | 11.5% (inactive)
CSc1ccc(/C=C/C(=O)c2ccc(NC(=O)C(C)C)cc2)cc1 | 75.2% (inactive)
CSc1ccc(/C=C/C(=O)Nc2ccccc2)cc1 | 33.9% (inactive)
O=C(Nc1nnc(CC2=CCCCC2)s1)Nc1ccccc1F | -2.47% (inactive)
Cc1nnc2c3ccccc3c(-c3ccccc3)nn12 | 5.99% (inactive)
CCCC(=O)c1c[nH]c(C(=O)NCc2ccco2)c1 | -9.43% (inactive)
Cc1ccc(Cn2cc(/C=N/NC(=O)Cc3nnc(NC(=O)c4ccc(C)cc4)s3)c3ccccc32)cc1 | 7.8% (inactive)
O=C(CCNC(=O)c1ccco1)NCc1ccccc1 | 0.15% (inactive)
COc1ccc(N2CCN(c3nc(NCCc4ccc(OC)c(OC)c4)nc(OC)n3)CC2)cc1 | 34.2% (inactive)
COc1ccc(CCNc2nc(N3CCOCC3)nc(N3CCOCC3)n2)cc1OC | 8.14% (inactive)
CC(C)CCN1CCN(Cc2ccc(C#CC(C)(C)O)s2)CC1CCO (centres undefined) | 9.71% (inactive)
CC(=O)c1ccc(-c2ccc(C(=O)N3CCCc4ccccc43)o2)cc1 | 17.9% (inactive)
CSc1sc(-c2ccnc(=S)[nH]2)c(-c2ccccc2)c1C#N | -4.19% (inactive)
